# Test results published in PubChem BioAssay (EPA / NIEHS).
# Inconclusive results are not listed. Activity calls are given as the source filed them. Rule for the calls: active = hit-call score of the fitted dose curve at least 0.9, where 1 is the maximum; inconclusive = response in the unintended direction; inactive = score below 0.9.
# How the values were obtained:
# [1] = ACEA_AR_agonist_AUC_viability: ACEA Biosciences xCELLigence Real-Time Cell Analysis on Androgen Receptor Agonism for Viability (AID 2283775);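 for AC50: viability read 80 hours after compound addition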
# Summary of the method: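 22Rv1 cells; impedance growth kinetics; 8-pt 1:4 dilutions from 100 uM top final, ≤0.5% DMSO; n = 2; 80 h read; AUC viability, loss-of-signal vs DMSO.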
# [2] = ACEA_AR_antagonist_AUC_viability: ACEA Biosciences xCELLigence Real-Time Cell Analysis on Androgen Receptor Antagonism for Viability (AID 2283776);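 note: 22Rv1 human prostate cancer cells growing on impedance electrode plates; area under impedance growth curve at 80 h after dosing as viability; hits lower the growth signal relative to DMSO meaning cytotoxicity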
# Summary of the method: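 22Rv1 prostate cells, continuous dosing up to 100 uM final (0.5% DMSO max), duplicate plates. Growth measured by impedance; AUC at 80 h, loss of signal vs DMSO.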
# [3] = ACEA_ER_AUC_viability: ACEA Biosciences xCELLigence Real-Time Cell Analysis on Estrogen Receptor Agonism for Viability (AID 2283782);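 note: hit means loss of impedance signal meaning reduced cell growth or viability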
# Summary of the method: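 Read-out: real-time electrical impedance (RT-CES) area under curve, loss of signal taken as reduced viability, normalized to DMSO baseline. T-47D cells, charcoal-stripped serum medium, compounds up to 100 uM final, continuous exposure, 80 h.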
# AR (gene 367) [4] = molecular target: AR (gene 367) (UniProt P10275); test: ACEA_AR_agonist_80hr: ACEA Biosciences xCELLigence Real-Time Cell Analysis on Androgen Receptor Agonism for Proliferation (AID 2283783);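 note: hits increase impedance growth signal above DMSO baseline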
# Summary of the method: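 Impedance (RT-CES) growth signal at 80 h post-dose; 22Rv1 cells, 8-pt 1:4 series, top 100 uM final, DMSO ≤0.5%; duplicate plates; gain-of-signal fit relative to DMSO baseline.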
# AR (gene 367) [5] = molecular target: AR (gene 367) (UniProt P10275); test: ACEA_AR_antagonist_80hr: ACEA Biosciences xCELLigence Real-Time Cell Analysis on Androgen Receptor Antagonism for Proliferation (AID 2283787);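 note: 22Rv1 human prostate cancer cells with growth followed by electrical impedance; hits lower the impedance growth signal relative to DMSO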
# Summary of the method: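 Measures real-time proliferation of 22Rv1 prostate cancer cells by electrode impedance at 80 hours after dosing. Test articles ran at eight concentrations (1:4 steps, top 100 uM final) in biological duplicate.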
# AR (gene 367), sequence (P10275 whole entry, looked up): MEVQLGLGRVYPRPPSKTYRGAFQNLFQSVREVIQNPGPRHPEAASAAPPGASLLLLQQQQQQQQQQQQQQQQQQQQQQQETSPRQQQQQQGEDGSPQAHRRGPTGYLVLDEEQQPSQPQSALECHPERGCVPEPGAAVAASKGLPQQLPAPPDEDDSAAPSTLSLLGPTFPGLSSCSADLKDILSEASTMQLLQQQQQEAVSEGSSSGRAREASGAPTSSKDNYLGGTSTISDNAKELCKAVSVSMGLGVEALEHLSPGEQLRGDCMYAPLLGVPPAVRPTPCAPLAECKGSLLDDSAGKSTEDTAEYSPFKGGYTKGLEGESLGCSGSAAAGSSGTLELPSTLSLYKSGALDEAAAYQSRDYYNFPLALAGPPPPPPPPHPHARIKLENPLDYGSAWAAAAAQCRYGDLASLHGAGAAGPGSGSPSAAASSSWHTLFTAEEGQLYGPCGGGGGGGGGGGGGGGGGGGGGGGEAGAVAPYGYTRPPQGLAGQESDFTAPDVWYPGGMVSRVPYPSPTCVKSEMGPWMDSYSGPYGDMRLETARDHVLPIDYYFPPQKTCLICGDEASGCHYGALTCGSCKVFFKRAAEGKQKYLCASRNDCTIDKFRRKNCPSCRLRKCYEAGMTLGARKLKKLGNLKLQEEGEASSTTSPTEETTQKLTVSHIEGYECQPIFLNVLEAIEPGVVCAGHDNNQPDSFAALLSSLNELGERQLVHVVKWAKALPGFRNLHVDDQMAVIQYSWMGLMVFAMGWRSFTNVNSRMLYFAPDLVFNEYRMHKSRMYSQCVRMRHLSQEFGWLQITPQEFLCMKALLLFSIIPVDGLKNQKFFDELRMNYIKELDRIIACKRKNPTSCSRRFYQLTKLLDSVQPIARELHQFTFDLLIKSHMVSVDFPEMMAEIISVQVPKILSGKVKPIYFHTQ
smiles,measurement,setting,value
CCCCCCCCCCCCCCCO,AC50,[1],78.9 µM (active)
same,AC50,[2],89.4 µM (active)
same,outcome,[3],inactive
COC(=O)c1c(Cl)c(Cl)c(C(=O)OC)c(Cl)c1Cl,outcome,[1],inactive
same,AC50,[2],50 µM (active)
same,outcome,[3],inactive
Cc1ccc(S(=O)(=O)O)cc1C,outcome,[1],inactive
same,outcome,[2],inactive
same,outcome,[3],inactive
C1N2CN3CN1CN(C2)C3,outcome,[1],inactive
same,outcome,[2],inactive
same,outcome,[3],inactive
same,outcome,AR (gene 367) [4],inactive
COCCOc1cc2cc(C(=O)NC3CCN(C(C)C)CC3)n(CC(=O)Nc3ccc(Cl)cn3)c2cn1,AC50,[1],40.9 µM (active)
same,AC50,[2],45 µM (active)
same,outcome,[3],inactive
CC(C)c1cccc(C(C)C)c1N1C(=O)c2ccc(O)cc2C1=O,AC50,[1],19.4 µM (active)
same,AC50,[2],17.6 µM (active)
same,AC50,[3],80.3 µM (active)
CCOC(=O)COc1ccc2c(c1)CC(NCC(O)c1cccc(Cl)c1)CC2 (stereo unspecified),AC50,[1],63.6 µM (active)
same,AC50,[2],24.1 µM (active)
same,AC50,[3],16.2 µM (active)
Cc1ccc(C)c(O)c1,outcome,[1],inactive
same,outcome,[2],inactive
same,outcome,[3],inactive
CCOCCO,outcome,[1],inactive
same,outcome,[2],inactive
same,outcome,[3],inactive
CC(C)(O)c1coc(S(=O)(=O)NC(=O)Nc2c3c(cc4c2CCC4)CCC3)c1,outcome,[1],inactive
same,outcome,[2],inactive
same,outcome,[3],inactive
CCCCCCCCO,outcome,[1],inactive
same,outcome,[2],inactive
same,outcome,[3],inactive
O=C1CCC(N2C(=O)c3ccccc3C2=O)C(=O)N1 (stereo unspecified),outcome,[1],inactive
same,outcome,[2],inactive
same,outcome,[3],inactive
CC(C)CCCCCCCOC(=O)CCCCC(=O)OCCCCCCCC(C)C,outcome,[1],inactive
same,outcome,[2],inactive
same,outcome,[3],inactive
O=c1[nH]c2ccc(S(=O)CCN3CCC(Cc4ccc(F)cc4)CC3)cc2o1 (stereo unspecified),outcome,[1],inactive
same,outcome,[2],inactive
same,outcome,[3],inactive
Clc1nc(Cl)c(Cl)c(Cl)c1Cl,outcome,[1],inactive
same,AC50,[2],50 µM (active)
same,AC50,[3],92 µM (active)
CCNc1ccccc1,outcome,[1],inactive
same,outcome,[2],inactive
same,outcome,[3],inactive
C[C@](N)(Cc1ccc(O)c(O)c1)C(=O)O,outcome,[3],inactive
CC(C)=CCC/C(C)=C\CO,outcome,[2],inactive
same,outcome,AR (gene 367) [4],inactive
O=C(O)c1cccc(Oc2ccccc2)c1,outcome,[2],inactive
same,outcome,[3],inactive
CC(C)CCCCCCOC(=O)c1ccc(C(=O)OCCCCCCC(C)C)c(C(=O)OCCCCCCC(C)C)c1,outcome,[2],inactive
CCCC(=O)OCC,outcome,[2],inactive
same,outcome,[3],inactive
CCOC(=O)c1ccc(C2CCC(NC[C@H](O)COc3ccc(O)c(NS(C)(=O)=O)c3)CC2)cc1 (stereo partly specified),AC50,[2],24.4 µM (active)
same,AC50,[3],5.31 µM (active)
Nc1nc2ncc(CNc3ccc(C(=O)N[C@@H](CCC(=O)O)C(=O)O)cc3)nc2c(=O)[nH]1,outcome,[1],inactive
same,outcome,[2],inactive
same,outcome,AR (gene 367) [5],inactive
O=C(O)c1cccc(N(Cc2cccnc2)c2ccc(OC(F)F)c(OC(F)F)c2)c1,AC50,[1],88.2 µM (active)
same,AC50,[2],76.9 µM (active)
same,AC50,AR (gene 367) [4],10.5 µM (active)
same,AC50,AR (gene 367) [5],77.6 µM (active)
CCCCCCc1ccc(O)cc1O,AC50,[1],16.1 µM (active)
same,AC50,[2],13.7 µM (active)
same,AC50,[3],80.1 µM (active)
same,AC50,AR (gene 367) [5],11 µM (active)
CN(C)c1ccc(N=NS(=O)(=O)O)cc1,outcome,[3],inactive
same,AC50,AR (gene 367) [4],10.7 µM (active)
Fc1ccccc1[C@@H](F)COC1CCC(Nc2ncnc3[nH]ncc23)CC1 (stereo partly specified),AC50,[1],63.2 µM (active)
same,AC50,[2],50 µM (active)
same,AC50,AR (gene 367) [5],54 µM (active)
O=C(CCCCCCCCc1cccnc1)N1CCC(C=C(c2ccccc2)c2ccccc2)CC1,AC50,[1],11.4 µM (active)
same,AC50,[2],12.1 µM (active)
same,outcome,AR (gene 367) [4],inactive
same,AC50,AR (gene 367) [5],7.53 µM (active)
Cc1ccc(O)cc1,outcome,[1],inactive
same,outcome,[2],inactive
same,outcome,[3],inactive
same,outcome,AR (gene 367) [5],inactive
Oc1ccc2c(c1)-c1ccccc1C2,AC50,[1],50 µM (active)
same,AC50,[2],41.8 µM (active)
same,AC50,[3],79.2 µM (active)
same,outcome,AR (gene 367) [4],inactive
same,AC50,AR (gene 367) [5],50 µM (active)
Cc1ccc(N)cc1O,AC50,[1],89.7 µM (active)
same,AC50,[2],87.4 µM (active)
same,outcome,[3],inactive
same,outcome,AR (gene 367) [4],inactive
same,AC50,AR (gene 367) [5],74.4 µM (active)
CC(C)=CCCC(C)CCO (stereo unspecified),outcome,[1],inactive
same,outcome,[2],inactive
same,outcome,[3],inactive
same,outcome,AR (gene 367) [5],inactive
CNS(=O)(=O)c1cc(C(=O)N2CCC(CCN3C4CCC3CC(n3c(C)nc5ccccc53)C4)(c3cccc(F)c3)CC2)c(Cl)cc1F (stereo unspecified),AC50,[3],19.2 µM (active)
COCCOCCOCCOC,AC50,[2],24.2 µM (active)
CCOC(=O)CC(CC(=O)OCC)(OC(C)=O)C(=O)OCC,outcome,[2],inactive
CC(=O)OC[C@H]1O[C@@](COC(C)=O)(O[C@H]2O[C@H](COC(C)=O)[C@@H](OC(C)=O)[C@H](OC(C)=O)[C@H]2OC(C)=O)[C@@H](OC(C)=O)[C@@H]1OC(C)=O,outcome,[2],inactive
Cn1c(=O)cc(Oc2ccc(F)cc2F)c2cnc(NCC(C)(C)O)nc21,outcome,[2],inactive
CCCN(C1CCN(C(=O)C2CCNCC2)CC1)[C@@H]1CCc2ccc(OC)cc2C1,AC50,[1],75 µM (active)
same,AC50,[2],50 µM (active)
same,outcome,AR (gene 367) [4],inactive
same,AC50,AR (gene 367) [5],63.9 µM (active)
CCOc1cccc(-n2cc(C(=O)N3CCN(c4cc(C(=O)O)c5ccccc5c4)CC3)nc2-c2ccc(C)cc2)c1,AC50,[1],7.41 µM (active)
same,AC50,[2],11.5 µM (active)
same,outcome,[3],inactive
same,AC50,AR (gene 367) [5],12.5 µM (active)
Nc1cccc(N)c1,outcome,[2],inactive
